# Out of some 350,000 compounds screened, about 2,400 (0.69%) were called active. No stated cut-off is given here; in the data, active means inhibition above about 41%; inconclusive means no clear call, values can overlap the other calls; inactive means below that. Shown is part of a subset that was picked to be rich in actives.
# Assay: EBV LMP1-driven NF-kappaB luciferase reporter inhibitors, primary screen, cell-based, luminescence, single point (AID 504558);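 further: 0% = neutral control wells and 100% = reference inhibitor control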
# Details: LMP1-induced NF-kappaB luciferase reporter cells, at 12.5 µM, stronger effect = higher value
row,SMILES,inhibition
1,COc1ccc(OC)c(NC(=O)C2CCCN2S(=O)(=O)c2ccc3c(c2)CC(C)N3C(C)=O)c1 (stereo not drawn),1.47% (inactive)
2,COc1ccc(CN2C(=O)C(CC(=O)NC3CCCCC3)CC(C(=O)N3CCOCC3)=C2C)cc1 (stereo not drawn),1.44% (inactive)
3,CC1CCN(C(=O)CSc2nnc(-c3ccco3)n2N)CC1,-6.21% (inactive)
4,CC[C@]1(C(=O)OC)[C@H]2C(=O)N(Cc3ccccc3)C(=O)[C@H]2[C@H]2CN=C(SCc3ccccc3)N21,-0.0665% (inactive)
5,CCN(Cc1ccncc1)C(=S)Nc1ccccc1C,0.031% (inactive)
6,CC(=O)N1CCCc2cc(S(=O)(=O)CCC(=O)N3CCN(c4ccccc4)CC3)ccc21,-0.617% (inactive)
7,COc1ccc(-c2cc(C(=O)N/N=C/c3cccnc3)c3ccccc3n2)c(OC)c1,1.36% (inactive)
8,COc1ccccc1-n1c(SCC(=O)Nc2ccc(Cl)cc2)nc(O)c(Cc2ccccc2)c1=O,-7.65% (inactive)
9,C#Cc1cc(N2CCN(C(=O)c3ccoc3)CC2)n2nc(-c3cccc(Cl)c3)cc2n1,53.9% (active)
10,Cc1ccc(CCNC(=O)CN2C(=O)CSc3ccc(S(=O)(=O)N4CCOCC4)cc32)cc1,-9.19% (inactive)
11,Cc1cc(Nc2ccc(C)c(C)c2)n2ncnc2n1,8.05% (inactive)
12,O=C(CCn1ccc([N+](=O)[O-])n1)Nc1nccs1,-2.16% (inactive)
13,CNC(=O)c1ccc(CN(C)C(=O)c2cc(C3CC3)nc3c2cnn3C(C)C)cc1,-3.68% (inactive)
14,COc1ccccc1OCCCC(=O)Nc1ccc2c(c1)OCCO2,-0.694% (inactive)
15,Clc1ccc2nc(-c3ccccc3)nc(C(Cl)Cl)c2c1,86.7% (active)
16,NS(=O)(=O)c1cccc(NC(=O)CN2CCCc3ccccc32)c1,-3.3% (inactive)
17,COCOCCn1cc(CN2CCS(=O)(=O)N(Cc3ccc(-c4cccc(N(C)C)c4)cc3)C(CC(C)C)C2=O)nn1 (stereo not drawn),5.25% (inactive)
18,NC(=O)C1(Nc2ccccc2Cl)CCCC1,-6.12% (inactive)
19,CCCCCCNC(=O)O[C@H]1CN(C(=O)OC(C)C)N(C(=O)OC(C)C)[C@@H]2CN(S(=O)(=O)c3ccc(C)cc3)C[C@]12O,-5.81% (inactive)
20,OC(COc1ccccc1)CN1CCN(c2cccc(Cl)c2)CC1 (stereo not drawn),46.9% (active)
21,CCN(CC)C(=O)C1=C(C)N(Cc2ccc(OC)cc2)C(=O)C(CC(=O)NCCCCc2ccccc2)C1 (stereo not drawn),-3.18% (inactive)
22,COc1cccc(/C=C/C(=O)Nc2ccc3c(c2)OCCO3)c1,58.7% (active)

row,SMILES,inhibition
1,COc1cc(-c2nnc(NC(=O)CS(=O)(=O)c3ccc(Cl)cc3)o2)cc(OC)c1OC,3.37% (inactive)
2,Cc1ccccc1C(=O)NC(=S)NC1CC1,2.37% (inactive)
3,C[C@H](CO)N1C[C@H](C)[C@H](CN(C)C(=O)Nc2ccc3c(c2)OCO3)Oc2ncc(Br)cc2C1=O,-7.49% (inactive)
4,CC1(C)CC(N2CCN(C(c3ccccc3)c3ccccc3)CC2)=CC(=[N+]2CCCCC2)C1,50.9% (active)
5,COCOCCn1cc(CN2CCS(=O)(=O)N(Cc3ccc(-c4ccccc4)cc3)C(CC(C)C)C2=O)nn1 (stereo not drawn),1.98% (inactive)
6,O=C1CCC(C(=O)OCC(=O)Nc2ccc(OC(F)F)cc2)=NN1,-2.22% (inactive)
7,O=C(NN=Cc1ccccc1O)NN=Cc1ccccc1O,33.4% (inactive)
8,Cc1cc(C)n(-c2nnc(N3CCN(c4ccccc4)CC3)nn2)n1,-13.2% (inactive)
9,CC1=C(C(=O)N2CCOCC2)CC(CC(=O)NCc2ccco2)C(=O)N1Cc1ccc(F)cc1 (stereo not drawn),3.55% (inactive)
10,O=C(CSCc1ccccc1)N1CCc2ccccc21,-29.9% (inactive)
11,C[C@@H]1CN([C@@H](C)CO)C(=O)CCCn2nncc2CO[C@H]1CN(C)Cc1ccc(C(F)(F)F)cc1,-1.15% (inactive)
12,O=C1c2ccccc2-c2ccccc2NC1O (stereo not drawn),5.68% (inactive)
13,COC(=O)c1[nH]c2ccccc2c1NC(=O)CN1CCCc2ccccc21,-17.6% (inactive)
14,Cc1ccccc1OS(=O)(=O)c1cccc([N+](=O)[O-])c1,0.335% (inactive)
15,C[C@H]1CN([C@@H](C)CO)C(=O)c2cc(-c3cccc(F)c3)cnc2O[C@@H]1CN(C)S(C)(=O)=O,5.8% (inactive)
16,C/C(=N\OCC(=O)O)c1ccc(Cl)cc1,-9.17% (inactive)
17,S=C(Nc1cccnc1)Nc1ccccn1,-5.41% (inactive)
18,O=C(C1=C[C@H](c2coc3ccccc3c2=O)C[C@H](OCc2ccc(CO)cc2)O1)N1CCOCC1,-1.64% (inactive)
19,O=C(CSc1ncn[nH]1)Nc1nc2c(F)c(F)c(F)cc2s1,-1.34% (inactive)
20,CCOc1ccc(NC(=S)N2CCC(NC(=O)c3ccccc3)CC2)cc1,0.728% (inactive)
21,Nc1ccc(C(=O)Nc2ccccc2N)cc1,43.3% (active)
22,Cc1ccc(C(=O)NC(=S)Nc2ccc(N3CCOCC3)cc2)cc1,1.51% (inactive)

row,SMILES,inhibition
1,CSc1cc(C)[nH]c(=O)n1,-0.805% (inactive)
2,COc1cc(SC)ccc1C(=O)Nc1nc(C)cs1,77% (active)
3,CCN(Cc1ccncc1)C(=O)CCc1ccccc1,78.9% (active)
4,O=S1(=O)CCN(Cc2ccccc2)CC1,0.572% (inactive)
5,Cc1ccccc1NC(=O)Cc1nc(COC(=O)CNC(=O)c2ccc(Cl)cc2Cl)cs1,-5.79% (inactive)
6,CC(C)n1cnc2c(Nc3cccc(Cl)c3)nc(N(CCO)CCCO)nc21,-2.02% (inactive)
7,CN(C)C(CNC(=O)c1cc(Br)c(Br)s1)c1ccco1 (stereo not drawn),-1.49% (inactive)
8,COc1ccc(C(CNC(=O)c2ccc(OCc3cscn3)cc2)N2CCCC2)cc1 (stereo not drawn),-12% (inactive)
9,O=C(O)CCCc1ccccc1,65.7% (active)
10,Nc1ccccc1-c1nc2ccncc2[nH]1,2.17% (inactive)
11,O=C(COc1ccc(S(=O)(=O)N2CCCC2)cc1[N+](=O)[O-])N1CCCCC1,-1.43% (inactive)
12,COc1ccc(NC2CCCN(C(=O)c3ccccc3-c3ncc[nH]3)C2)cc1 (stereo not drawn),1.54% (inactive)
13,CC(C)c1cc(C(=O)NC2CCCCCC2)c2ccccc2n1,-2.77% (inactive)
14,Cc1onc(-c2ccccc2)c1-c1nnc(COC(=O)c2ccc(N(C)C)cc2)o1,16.7% (inactive)
15,O=C(Cc1ccccc1)NNC(=O)C1CCN(c2ncccn2)CC1,-1.53% (inactive)
16,c1c2c(cc3sc(N4CCCCC4)nc13)OCCO2,58% (active)
17,COCc1nnc(NC(=O)c2ccc3c(c2)OCO3)s1,7.49% (inactive)
18,CCOC(=O)C(=Cc1ccccc1)C(=O)c1ccccc1,31.5% (inactive)
19,CC1=C(C(=O)N(C)C)CC(CC(=O)NCCc2ccccn2)C(=O)N1CCC1=CCCCC1 (stereo not drawn),1.75% (inactive)
20,Cc1ccc([C@H]2C[C@H](O)[C@@H](n3cc(COC(=O)c4ccccc4)nn3)CN2C(=O)C2CCCCC2)cc1,7.15% (inactive)
21,C(=N\Nc1ccc2ccccc2n1)/c1ccc2c(c1)OCO2,43.9% (active)
22,CC(=O)Nc1ccc2nc(NC(=O)CS(=O)(=O)c3ccc(F)cc3)sc2c1,-1.73% (inactive)

row,SMILES,inhibition
1,Cc1ccc2nc(-c3ccc(Br)cc3)cn2c1,63.8% (active)
2,O=C(O)CCCCCNc1ncnc2ccc(Br)cc12,3.15% (inactive)
3,COc1ccc2c(c1OC)C(=O)OC2Nc1nc(-c2ccccc2)cs1 (stereo not drawn),22.9% (inactive)
4,CCCCCCN1C[C@@H](O)[C@H](n2cc(COC(=O)c3ccccc3)nn2)C[C@@H]1c1ccc(Cl)cc1,1.86% (inactive)
5,CC1CN(C(=O)c2cccc(NS(=O)(=O)c3ccc(Br)cc3)c2)CC(C)O1 (stereo not drawn),0.834% (inactive)
6,CNC(=O)c1csc(-c2ccccc2)n1,6.33% (inactive)
7,CC(=O)NNC(=O)c1csc(Cc2c(Cl)sc3ccc(Cl)cc23)n1,8.06% (inactive)
8,O=C(Nc1cc(F)ccc1F)c1ccc2c(=O)n3c(nc2c1)CCC3,-23.7% (inactive)
9,Cc1ccc(-c2nc3ccc(Cl)cn3c2Cc2ccccc2)cc1,-21.9% (inactive)
10,O=C(CC(CC(=O)c1ccccc1)c1ccco1)c1ccccc1,-17.7% (inactive)
11,Nc1cc(=O)c2[nH]cnc2[nH]1,5.05% (inactive)
12,CC(C)OCC(O)CN1CCN(C(c2ccccc2)c2ccccc2)CC1 (stereo not drawn),-3.08% (inactive)
13,Oc1c(CN2CCCC2)cc(COCc2ccccc2)c2cccnc12,69% (active)
14,COCCCN1C(=O)C(CC(=O)NCc2cccs2)CC(C(=O)N2CCOCC2)=C1C (stereo not drawn),-3.59% (inactive)
15,CC(C)CCNC(=O)CC1C(=O)N(Cc2ccccc2)C(C)c2nc3ccccc3n21 (stereo not drawn),48.7% (active)
16,CCc1nnc(NC(=O)c2ccc(S(=O)(=O)NC3CCCCC3)cc2)s1,-6.69% (inactive)
17,O=C(Nc1ccc(N2CCN(C(=O)C3CC3)CC2)cc1)c1cccs1,4.6% (inactive)
18,C[C@H]1NS(=O)(=O)c2cc(Cl)ccc2O[C@@H]1c1ccccc1,-0.001% (inactive)
19,CCCCN1CC(C)(C)[C@H](CC(=O)Nc2ccc(Br)cc2)C1=O,3.19% (inactive)
20,Cc1cc(C)n(-c2c(F)c(F)c(COC(=O)c3ccccc3)c(F)c2F)n1,-9.15% (inactive)
21,Cc1nc(N)nc(SCc2ccc([N+](=O)[O-])cc2)c1N,50.3% (active)
22,O=C(Cc1ccccc1)N1N=C(c2ccncc2)CC1(O)C(F)(F)F (stereo not drawn),4.93% (inactive)

# From PubChem BioAssay AID504558 (Broad Institute, 2011)
